Consider 40 molecules from PubChem BioAssay.

Active and inactive are the calls of the source.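 Rule for the calls, unless noted: active = inhibition over a set limit, the all-compound mean plus 3 SD, in both replicate runs; inconclusive = over that limit in just one replicate run; inactive = at or under that limit in both runs.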

The first test can be described thus: RAM pathway blockade in budding yeast – dse1pr::URA3 reporter, 5-FOA selection, pilot screen (AID 869).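 Note: 0% = DMSO wells with no growth and 100% = 10 µM 1-NA-PP1 with full growth; RAM network block rescues cells from 5-FOA so hits raise OD615 growth.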 The note with it: S. cerevisiae dse1pr::URA3 5-FOA growth, OD615, 2 d; at 10 µM; active compounds read high; strain carries analog-sensitive mutant Cbk1 kinase.
One may read the inhibition as the change of the read-out against control, counted positive when it falls. As for `C=CCOC(=O)C1=C(C)NC(=O)NC1/C=C/c1ccccc1` (stereo not given), the inhibition is 2.77% (inactive).

As for `Cc1nnc(NC(=O)CSc2nnc(Cc3cccn3C)n2-c2ccccc2)s1`, the inhibition was 1.31% (inactive).

With `COc1ccc(-n2nnc3c(=O)n(CC(=O)OCc4ccccc4)cnc32)cc1`, the inhibition is 1.19% (inactive).

`Cc1ccc(C(C(=O)NC2CCCC2)N2CCCCC2)cc1` (stereo not given): the inhibition is 2.38% (inactive).

For `COc1ccc(OC)c2sc(NC(=O)c3ccc(Br)s3)nc12`, the inhibition was 2.71% (inactive).

Consider `COc1ccc(NC(=O)N(Cc2cccnc2)Cc2ccccc2Cl)c(OC)c1`, for which the inhibition is 1.02% (inactive).

Take `O=C(O)c1cc(Cl)c(Cl)cc1C(=O)N1CCOCC1`: the inhibition is 1.38% (inactive).

For the molecule `Cc1nnc(NC(=O)CSc2nnc(CNC(=O)c3ccccc3)n2-c2ccccc2)s1`, the inhibition is 3% (inactive).

For `c1cncc(-c2nc3ccccn3c2Nc2ccc3c(c2)OCCO3)c1`, the inhibition was 1.04% (inactive).

Turning to `O=c1[nH]cnc2c1sc(=S)n2-c1ccccc1`, the inhibition was 1.87% (inactive).

For the molecule `O=C1c2ccccc2C(=O)C1c1ccncc1`, the inhibition was 0.79% (inactive).

Turning to `COc1ccccc1-n1c(CNC(=O)c2ccco2)nnc1SCC(=O)Nc1nccs1`, the inhibition is 1.09% (inactive).

For the molecule `O=C(NCc1ccccc1)c1ccc(/C=N/O)nc1`, the inhibition was 2.25% (inactive).

Regarding `C=CCOC(=O)COc1ccc2c(C)c(C)c(=O)oc2c1`, the inhibition is 0.765% (inactive).

Regarding `CC1CCN(C(=O)c2cc(-c3ccccc3O)on2)CC1`, the inhibition is 0.335% (inactive).

`CCCCn1c(=O)cc(N2CCOCC2)[nH]c1=O`: the inhibition is 1.04% (inactive).

With `COC(=O)c1ccccc1NS(=O)(=O)c1cn(C)c(=O)n(C)c1=O`, the inhibition was 0.585% (inactive).

For the molecule `CCOC(=O)c1c(C)n(C)c2ccc(OCC(N)=O)cc12`, the inhibition was 1.96% (inactive).

Take `CC(=O)NCC(=O)N(c1ccccc1)C1(C(=O)NC2CCCCC2)CCCCC1`: the inhibition is 0.165% (inactive).

As for `C=CCNc1nc2c(c(=O)n(C)c(=O)n2C)n1CC(=C)C`, the inhibition is -0.15% (inactive).

As to `O=C(C1CC1)N1CCc2cc(Br)cc(S(=O)(=O)NCc3ccccn3)c21`, the inhibition is 1.32% (inactive).

With `Cc1cccc(OCCn2c(=O)n(C)c3ccccc32)c1`, the inhibition was 0.755% (inactive).

As to `COc1ccc(CCNc2nc(=O)[nH]nc2C)cc1OC`, the inhibition is 2.62% (inactive).

Turning to `COCCNC(=O)Cn1cnc2sc(C)c(S(=O)(=O)N3CCC(C)CC3)c2c1=O`, the inhibition was 1.68% (inactive).

Consider `CNC(=O)N(C1=NCC(C)(C)S1)c1ccc(F)c(Cl)c1`, for which the inhibition was 1.26% (inactive).

As to `CN(C)CCNC(=O)c1ccc(CS(=O)(=O)c2ccc(Br)cc2)o1`, the inhibition is 0.565% (inactive).

For `Cc1cc(NC(=O)c2ccccc2)sc1C`, the inhibition was -1.59% (inactive).

Regarding `CCOC(=O)N1CCC(NC(=O)c2cc3c(-c4ccc(Cl)cc4)nn(C)c3s2)CC1`, the inhibition was -0.04% (inactive).

Turning to `O=C(CSc1ncnc2c1oc1ccccc12)NCc1ccc(F)cc1`, the inhibition was -0.055% (inactive).

Consider `CCCCSC1=C(C#N)C(c2ccccc2C)CC(=O)N1` (stereo not given), for which the inhibition was 1.03% (inactive).

As to `CC(=O)NCC(=O)OCC(=O)c1ccc(C)cc1`, the inhibition was 1.21% (inactive).

`CC1(C)Cc2c(C#N)c(NC3CCCCC3)nc(-c3ccco3)c2CO1`: the inhibition was 3.23% (inactive).

Turning to `CC(C)NC(=O)c1ccc(CS(=O)(=O)c2ccc(Br)cc2)o1`, the inhibition was 1.95% (inactive).

As to `COC(=O)Cn1c(CN2CCN(c3ccc(F)cc3)CC2)nc2c1c(=O)n(C)c(=O)n2C`, the inhibition was 2.88% (inactive).

For `CN1CCc2c(sc(NC(=O)c3ccc(S(=O)(=O)N4CCOCC4)cc3)c2C(N)=O)C1`, the inhibition is -0.19% (inactive).

`O=C(NCCn1ccc2ccccc21)c1ccc(S(=O)(=O)N2CCCCC2)cc1`: the inhibition was 0.45% (inactive).

Regarding `Cn1c(CNC(=O)c2ccc(F)cc2)nc2ccccc21`, the inhibition was 0.325% (inactive).

Consider `CC1(C)CC(=O)C=C(NCCN2CCN(C(=O)Nc3ccc(Cl)c(Cl)c3)CC2)C1`, for which the inhibition is -0.235% (inactive).

Consider `CCc1ccc(S(=O)(=O)NCc2csc(-c3cccnc3)n2)s1`, for which the inhibition was 2.68% (inactive).

As for `CC(=O)c1cccc(NC(=O)N2CCCC2C(=O)NCc2ccccc2)c1` (stereo not given), the inhibition was 0.87% (inactive).

The next test is described as follows: RAM signaling pathway blockade in yeast – S. cerevisiae, Pdr1DBD-CYC8 efflux-inhibited sensitized strain, primary screen (AID 1298;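 active = RAM network inhibition above 8.4% in each of two replicates, 3 SD over the compound average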;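 note: 0% = DMSO untreated cells without growth and 100% = 10 µM 1-NA-PP1 full growth; higher means more yeast growth rescued from 5-FOA killing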). The note with it: S. cerevisiae cbk1-as DSE1-URA3 strain, 5-FOA growth OD615, 2 d; at 50 µM; active compounds read high.
For `C=CCOC(=O)C1=C(C)NC(=O)NC1/C=C/c1ccccc1` (stereo not given), the RAM network inhibition is 8.11% (inactive).

As for `Cc1nnc(NC(=O)CSc2nnc(Cc3cccn3C)n2-c2ccccc2)s1`, the RAM network inhibition is 4.48% (inactive).

Regarding `COc1ccc(-n2nnc3c(=O)n(CC(=O)OCc4ccccc4)cnc32)cc1`, the RAM network inhibition is 6.18% (inactive).

Regarding `Cc1ccc(C(C(=O)NC2CCCC2)N2CCCCC2)cc1` (stereo not given), the RAM network inhibition was 5.61% (inactive).

As for `COc1ccc(OC)c2sc(NC(=O)c3ccc(Br)s3)nc12`, the RAM network inhibition was 2.69% (inactive).

`COc1ccc(NC(=O)N(Cc2cccnc2)Cc2ccccc2Cl)c(OC)c1`: the RAM network inhibition is -0.05% (inactive).

For `O=C(O)c1cc(Cl)c(Cl)cc1C(=O)N1CCOCC1`, the RAM network inhibition was 1.67% (inactive).

As to `Cc1nnc(NC(=O)CSc2nnc(CNC(=O)c3ccccc3)n2-c2ccccc2)s1`, the RAM network inhibition was 3.59% (inactive).

Take `c1cncc(-c2nc3ccccn3c2Nc2ccc3c(c2)OCCO3)c1`: the RAM network inhibition was 4.54% (inactive).

As for `O=c1[nH]cnc2c1sc(=S)n2-c1ccccc1`, the RAM network inhibition is 8.71% (inactive).

For the molecule `O=C1c2ccccc2C(=O)C1c1ccncc1`, the RAM network inhibition was -0.62% (inactive).

On to `COc1ccccc1-n1c(CNC(=O)c2ccco2)nnc1SCC(=O)Nc1nccs1`, for which the RAM network inhibition is 1.25% (inactive).

Turning to `O=C(NCc1ccccc1)c1ccc(/C=N/O)nc1`, the RAM network inhibition is 6.66% (inactive).

`C=CCOC(=O)COc1ccc2c(C)c(C)c(=O)oc2c1`: the RAM network inhibition was 4.38% (inactive).

Take `CC1CCN(C(=O)c2cc(-c3ccccc3O)on2)CC1`: the RAM network inhibition was -2.14% (inactive).

For `CCCCn1c(=O)cc(N2CCOCC2)[nH]c1=O`, the RAM network inhibition was -0.95% (inactive).

As for `COC(=O)c1ccccc1NS(=O)(=O)c1cn(C)c(=O)n(C)c1=O`, the RAM network inhibition was 1.2% (inactive).

On to `CCOC(=O)c1c(C)n(C)c2ccc(OCC(N)=O)cc12`, for which the RAM network inhibition was 6.79% (inactive).

Take `CC(=O)NCC(=O)N(c1ccccc1)C1(C(=O)NC2CCCCC2)CCCCC1`: the RAM network inhibition is -0.7% (inactive).

On to `C=CCNc1nc2c(c(=O)n(C)c(=O)n2C)n1CC(=C)C`, for which the RAM network inhibition was 1.58% (inactive).

For `O=C(C1CC1)N1CCc2cc(Br)cc(S(=O)(=O)NCc3ccccn3)c21`, the RAM network inhibition was 5.17% (inactive).

Regarding `Cc1cccc(OCCn2c(=O)n(C)c3ccccc32)c1`, the RAM network inhibition is 0.1% (inactive).

`COc1ccc(CCNc2nc(=O)[nH]nc2C)cc1OC`: the RAM network inhibition is 0.16% (inactive).

Take `COCCNC(=O)Cn1cnc2sc(C)c(S(=O)(=O)N3CCC(C)CC3)c2c1=O`: the RAM network inhibition is 5.34% (inactive).

In the case of `CNC(=O)N(C1=NCC(C)(C)S1)c1ccc(F)c(Cl)c1`, the RAM network inhibition is 4.61% (inactive).

For the molecule `CN(C)CCNC(=O)c1ccc(CS(=O)(=O)c2ccc(Br)cc2)o1`, the RAM network inhibition was 2.81% (inactive).

For the molecule `Cc1cc(NC(=O)c2ccccc2)sc1C`, the RAM network inhibition is -1.89% (inactive).

Consider `CCOC(=O)N1CCC(NC(=O)c2cc3c(-c4ccc(Cl)cc4)nn(C)c3s2)CC1`, for which the RAM network inhibition was 2.43% (inactive).

For `O=C(CSc1ncnc2c1oc1ccccc12)NCc1ccc(F)cc1`, the RAM network inhibition was -2.13% (inactive).

With `CCCCSC1=C(C#N)C(c2ccccc2C)CC(=O)N1` (stereo not given), the RAM network inhibition was 5.84% (inactive).

With `CC(=O)NCC(=O)OCC(=O)c1ccc(C)cc1`, the RAM network inhibition was -0.06% (inactive).

In the case of `CC1(C)Cc2c(C#N)c(NC3CCCCC3)nc(-c3ccco3)c2CO1`, the RAM network inhibition was 0.53% (inactive).

As for `CC(C)NC(=O)c1ccc(CS(=O)(=O)c2ccc(Br)cc2)o1`, the RAM network inhibition was 4.82% (inactive).

For the molecule `COC(=O)Cn1c(CN2CCN(c3ccc(F)cc3)CC2)nc2c1c(=O)n(C)c(=O)n2C`, the RAM network inhibition is 1.93% (inactive).

Turning to `CN1CCc2c(sc(NC(=O)c3ccc(S(=O)(=O)N4CCOCC4)cc3)c2C(N)=O)C1`, the RAM network inhibition is 7.28% (inactive).

`O=C(NCCn1ccc2ccccc21)c1ccc(S(=O)(=O)N2CCCCC2)cc1`: the RAM network inhibition is 4.77% (inactive).

`Cn1c(CNC(=O)c2ccc(F)cc2)nc2ccccc21`: the RAM network inhibition was 3.67% (inactive).

For `CC1(C)CC(=O)C=C(NCCN2CCN(C(=O)Nc3ccc(Cl)c(Cl)c3)CC2)C1`, the RAM network inhibition was 3.08% (inactive).

On to `CCc1ccc(S(=O)(=O)NCc2csc(-c3cccnc3)n2)s1`, for which the RAM network inhibition is 2.28% (inactive).

On to `CC(=O)c1cccc(NC(=O)N2CCCC2C(=O)NCc2ccccc2)c1` (stereo not given), for which the RAM network inhibition was 1.46% (inactive).
